Most compounds without a hit are left out; they make up all but 3.3% or so of the library.
KinaseGlo FLuc – blocks Kinase-Glo luciferase, a counter-screen artifact; Q27757; Kinase-Glo luciferase, ATP luminescence, 8 min; Potency, µM (highest dose often 38.3 µM), without a hit: at the top dose activity change, negative = inhibition, actives largely listed as inhibitors; 200,000 tested, 0.28% active; AID 1379; further: nearly all actives have a fitted effect of over 60% in size
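Compounds were added to a substrate mix at pH 7.2 (50 mM imidazole, 10 uM ATP, within the enzyme's linear range), followed by Kinase-Glo detection reagent; luminescence was measured after 8 minutes at ambient temperature.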
Tau fluor cs – counter-screen for tau fibril formation inhibitors. tau K18 P301L Alexa594 fluorescence, heparin fibrillization. 280,000 tested, 0.93% active. Potency, µM (titrated, usually from 57.7 µM), for the others: at the top dose activity change, negative = decrease; further: nearly all actives have a fitted effect of over 55% in size
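Human tau K18 P301L (15 uM unlabeled, 0.24 uM Alexa 594-labeled) in 100 mM sodium acetate pH 7 with 20 uM heparin, 6 hr at 37 C. ThT 30 uM added, 1 hr ambient; Alexa 594 FP and total fluorescence read at 555/632 nm.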
Tau fibril ThT – tau fibrillization inhibition (ThT binding); recombinant tau K18 P301L (four-repeat tau fragment), heparin-induced fibrillization, ThT fluorescence; 270,000 tested, 2.1% active; Potency, µM (doses to about 57.4 µM), inactives show top-dose activity, negative = inhibition, hits mostly inhibitors; further: nearly all actives have a fitted effect of over 55% in size
Target sequence (P10636 561-689 P618L limits assumed): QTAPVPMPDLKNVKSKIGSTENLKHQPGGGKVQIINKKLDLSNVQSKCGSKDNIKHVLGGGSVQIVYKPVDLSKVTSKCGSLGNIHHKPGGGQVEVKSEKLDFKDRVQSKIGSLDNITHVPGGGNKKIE
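Heparin-induced fibrillization of the P301L-mutant K18 repeat-domain fragment of human tau was followed by ThT binding in quantitative high-throughput format.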
NPSR antag – antagonists of human neuropeptide S receptor cAMP signaling | 220,000 tested, 1% active | Potency, µM (doses to about 38.3 µM), for the others: at the top dose activity change, negative = inhibition, most hits filed as inhibitors | Q6W5P4 | CHO-NPSR cells, cAMP TR-FRET, antagonist mode; further: nearly all actives have a fitted effect of over 50% in size
Target sequence (Q6W5P4 whole entry, looked up): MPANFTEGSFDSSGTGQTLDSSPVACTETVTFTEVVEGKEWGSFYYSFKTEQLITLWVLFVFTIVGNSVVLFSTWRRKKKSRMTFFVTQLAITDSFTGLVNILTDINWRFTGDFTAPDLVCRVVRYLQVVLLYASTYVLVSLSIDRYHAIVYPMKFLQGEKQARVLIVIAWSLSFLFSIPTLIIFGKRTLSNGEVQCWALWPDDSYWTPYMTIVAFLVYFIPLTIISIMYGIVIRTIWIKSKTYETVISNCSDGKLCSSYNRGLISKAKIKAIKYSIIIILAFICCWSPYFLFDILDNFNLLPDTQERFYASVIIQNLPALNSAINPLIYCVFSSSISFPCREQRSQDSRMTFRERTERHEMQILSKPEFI
Tau fibril FP – inhibitors of human tau fibril formation. P10636. K18 P301L tau heparin fibrillization, Alexa594 FP, 6 h. Potency, µM (titrated, usually from 57.7 µM), without a hit: at the top dose activity, negative = inhibition, hits mostly inhibitors. 280,000 tested, 0.39% active; further: nearly all actives have a fitted effect of over 55% in size
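Recombinant K18 P301L […], labeled with Alexa 594 at 0.24 uM over 15 uM unlabeled; heparin inducer 20 uM final; 37 C, 6 hr; FP endpoint.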
* marks the source's active call; other numbers are inactive results; ? = inconclusive; · = not tested or not shown; [ ] = another dose, or the depositor's remark. The call rests on the fitted dose curve; in most records, active means well fitted curve in the direction sought with a large enough effect; inconclusive means small, poorly fitted or top-dose-only effect, or another doubt; inactive means no such curve, though single readings can be large; an effect the other way counts as inactive or inconclusive. On the % scale 0 is the no-effect control and ±100 the full control effect; potency means the concentration at half of the fitted maximal effect.

SMILES | KinaseGlo FLuc | Tau fluor cs | Tau fibril ThT | NPSR antag | Tau fibril FP
CCSC1=NC2(CCCCC2)Nc2sc3c(c21)CCCC3 | 4.4% | ? | 28.2µM* | ? | ?
COc1ccc(CCNc2nc3cc(OC)c(OC)cc3c3nc(-c4ccccc4)nn23)cc1OC | · | -20.4% | -12.2% | · | -2.6%
Cc1ccc(C)c(NC(=O)CSc2nccn2-c2cccc(C)c2C)c1 | · | -5.4% | -11.7% | · | 5.9%
Cc1cc(C(=O)COC(=O)c2cc(O)c3ccccc3c2O)c(C)n1CC1CCCO1 (stereo unspecified) | 0.6% | ? | 14.1µM* | -11.3% | ?
O=C(Nc1ccc(Oc2ccccc2)cc1)C1CCN(c2c3c(nc4ncnn24)CCC3)CC1 | 0.8% | -14.6% | -15.0% | 12.6µM* | 16.3%
Cc1cc(Nc2ccc(F)c(F)c2)nc(-c2ccccc2O)n1 | · | -23.3% | -3.1% | 30.4%[7.67 µM] | ?
CCCCN1C=CC(=C2C(=O)c3ccccc3C2=O)C=C1 | 1.12µM* | -2.7% | ? | -20.3% | -0.1%
Cc1cc(/C=N\NC(=O)COc2cccc3cccnc23)c(C)n1-c1ccc(Br)cc1 | 0.6% | -29.3% | ? | -26.0% | -10.2%
CCOC(=O)C1=C(C)n2c(s/c(=C3\C(=O)Nc4ccccc43)c2=O)=NC1c1ccc(OC)cc1 (stereo unspecified) | -0.8% | ? | 15.8µM* | 19.7% | ?
O=C(NNC(=O)c1cc2cc(Br)ccc2oc1=O)c1ccc(O)cc1O | -3.3% | ? | 8.91µM* | -41.3% | 2.5%
CC(C)COc1ccc(/C=C2/Sc3ccccc3C2=O)cc1 | -24.1% | -5.3% | 4.47µM* | -10.6%[46.1 µM] | 12.0%
O=C(Nc1nc2ccccc2s1)c1cnccn1 | 7.94µM* | -9.2% | -11.7% | -6.5%[46.1 µM] | -3.8%
CCCSc1ccc2nc(-c3ccccc3)cn2c1 | 10µM* | -25.2% | ? | ? | -11.0%
CCn1c(O)c(/C=C2\C=Nc3ccccc32)sc1=Nc1ccccc1 | -0.7% | ? | -12.1% | -24.0%[46.1 µM] | 12.9%
NC(=O)C1CCN(C2=C(NS(=O)(=O)c3ccccc3)C(=O)c3ccccc3C2=O)CC1 | · | -26.8% | ? | 10.9%[7.67 µM] | 4.8%
Cc1nc(NC(=O)c2ccccc2)sc1-c1csc(N)n1 | -9.8% | ? | 12.6µM* | -14.8%[46.1 µM] | -3.5%
Cn1c(SCc2ccc(Br)cc2)nc2c([nH]c3ccccc32)c1=O | · | 4.4% | 8.0% | · | 2.7%
CCOC(=O)c1c(CSc2ccc(C)cc2)oc2ccc(O)cc12 | -2.4% | ? | ? | -56.7% | 31.6µM*
O=C(N/N=C/c1ccc([N+](=O)[O-])o1)c1sc2ccccc2c1Cl | · | ? | 3.55µM* | -56.8% | -4.4%
CC1(C)CC(=O)C(CC2=C(O)CC(C)(C)CC2=O)C(=O)C1 | 0.2% | -22.2% | 14.1µM* | -6.4%[46.1 µM] | 28.2µM*
O=C(Cc1ccccc1)Nn1c(O)c(/C=C2\C=Nc3ccccc32)sc1=S | 1.2% | 7.94µM*[quencher] | 2.51µM* | -10.8% | ?
NCC1O[C@@H](OC2C(N)C[C@H](N)[C@@H](O[C@H]3OC(CO)C(O)C(N)C3O)C2O)C(N)C(O)C1O (stereo partly specified) | -5.3% | 5.2% | -7.9% | · | -9.1%
CCN(CC)Cc1c(NC(=O)c2ccc(OC)cc2)sc2c1CCCC2 | · | ? | ? | · | 8.8%
CC(C)c1ccc(Nc2c([N+](=O)[O-])c(=O)n(C)c3ccccc23)cc1 | · | -13.4% | -6.5% | ? | -10.3%
O=C(/C=C/c1ccccc1)Nc1sc2c(c1C(=O)O)CCC2 | · | ? | 10µM* | ? | -1.8%
SMILES | KinaseGlo FLuc | Tau fluor cs | Tau fibril ThT | NPSR antag | Tau fibril FP
CC(=O)Nc1ccc(N=Nc2c(C)[nH]n(C(N)=S)c2=O)cc1 | 1.4% | -21.5% | 8.91µM* | -41.5% | -6.7%
O=C(Cc1ccc(Cl)cc1Cl)Nc1ccc(OC(F)F)c(Cl)c1 | 0.5% | -22.2% | -0.6% | -44.1% | ?
COc1ccccc1Nc1nc(-c2sc(NC(=O)c3ccccc3)nc2C)cs1 | -17.7% | ? | ? | -6.6%[46.1 µM] | 6.9%
Cc1cc(O)c(C(C)C)cc1N=Nc1ccccc1C(=O)O | · | -23.3% | 6.31µM* | ? | -2.4%
N#C/C(=C\c1cccs1)C(=O)c1ccccc1Cl | · | -5.6% | -5.2% | 41.5% | -5.5%
C=CCC(O)(/C=C/c1ccccc1)c1ccccc1 (stereo unspecified) | -0.9% | -2.0% | -7.1% | · | 7.1%
COc1ccc(NS(=O)(=O)c2c(C)nc3scc(C)n3c2=O)cc1 | · | 0.5% | 6.6% | · | 1.1%
O=C1CCC/C1=C/Nc1ccc(Cl)cc1 | -3.0% | -12.3% | -13.4% | 14.9% | 9.6%
O=C(Cc1ccc(-c2ccccc2)cc1)NCCS(=O)(=O)N1CCN(c2ccc(F)cc2)CC1 | · | 5.7% | -1.9% | · | -12.8%
Cc1ccc(C)c2sc(N)nc12 | 2.1% | -0.1% | -9.5% | 2.0% | 9.2%
COc1ccc(NC(=O)c2cc([N+](=O)[O-])ccc2O)cc1 | 7.94µM* | -4.9% | ? | ? | 2.1%
Cc1csc(Nc2cccc3ccccc23)n1 | -0.6% | -19.9% | ? | -23.8% | -0.1%
CCOc1ccc(-n2nc3ccc(NC(=O)c4ccc5c(c4)OCCO5)cc3n2)cc1 | -3.5% | -20.1% | -3.4% | 10µM* | -11.9%
CCCCN(CCCNC(=O)c1cc(Nc2ccc(OC)c(OC)c2)nc2ccccc12)c1ccccc1 | · | 7.08µM*[quencher] | -16.0% | · | 11.6%
COC(=O)c1ccccc1NC(=O)CSc1cc(-c2ccccc2)nc(C)n1 | · | -12.7% | -16.8% | · | -8.1%
FC(F)(F)c1ccc2c(c1)C1C=CCC1C(c1ccncc1)N2 (stereo unspecified) | -0.6% | ? | ? | -12.9% | ?
Cc1nn(C)cc1/C=N/NC(=S)Nc1ccccc1 | -13.9% | -17.6% | -16.1% | 2µM* | 7.7%
CC(=O)CCCCn1cnc2c1c(=O)n(C)c(=O)n2C | · | 3.3% | -2.2% | 13.2% | -1.0%
CC1=CC(=C(C#N)c2nc3ccccc3s2)C=C(C)N1CC1CCCO1 (stereo unspecified) | -2.3% | 7.94µM*[quencher] | ? | -35.3% | ?
CC(=O)N=c1sc2ccccc2n1C | 2.1% | 2.8% | -5.8% | -2.2%[46.1 µM] | 5.4%
Oc1c(Cl)cc(Cl)cc1/C=N/NC(=S)NC1CC2C=CC1C2 (stereo unspecified) | · | 28.2µM*[quencher] | ? | -15.7% | 7.4%
C=CC(C1=CC(=O)C(OC)=CC1=O)c1ccc(O)cc1 (stereo unspecified) | 0.1% | ? | 31.6µM* | · | ?
C/[N+]([O-])=C\c1coc2ccccc2c1=O | 16.6% | -6.4% | -5.1% | -12.5%[46.1 µM] | -5.4%
COc1ccc(CCNc2nc3ccccc3c3nc(-c4cccc(C)c4)nn23)cc1OC | · | ? | ? | · | -6.9%
COc1ccc(-c2noc(Cn3c(=O)c4ccccc4n(CC(=O)Nc4cccc(C(F)(F)F)c4)c3=O)n2)cc1 | · | -8.6% | ? | · | 11.2µM*

From PubChem
